Screens from PubChem BioAssay.
This is a sample that favours compounds with a hit; in the whole collection about 12% have one here.
HP1b binding inh: HP1-beta chromodomain-methylated histone interaction inhibition | AlphaScreen HP1-beta / biotin-H3K9me3 peptide binding | Potency, µM (highest dose often 114 µM), for the others: top-dose activity change, negative = inhibition, most hits filed as inhibitors | hit rate 0.56% among 390,000; note: nearly all actives have a fitted effect of over 70% in size
Target sequence (P83916 whole entry, looked up): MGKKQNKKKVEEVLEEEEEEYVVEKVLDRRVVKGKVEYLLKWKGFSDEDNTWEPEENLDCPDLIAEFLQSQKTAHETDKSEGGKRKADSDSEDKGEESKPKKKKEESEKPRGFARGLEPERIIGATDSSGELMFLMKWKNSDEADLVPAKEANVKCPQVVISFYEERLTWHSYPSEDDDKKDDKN
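AlphaScreen: HP1-beta (50 nM) preformed 30 min with biotin-H3(1-18)K9me3 peptide (50 nM) in PBS pH 7.4, 0.01% Tween-20. Compound added for 30 min at RT, then streptavidin donor/nickel chelate acceptor beads (10 ug/mL) for 30 min.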
Sfp PPTase inh: Sfp phosphopantetheinyl transferase inhibition; hit rate 3.5% among 310,000; Biochemical Sfp PPTase activity, qHTS; Potency, µM, for inactives: largest response in the series, negative = inhibition, hits mostly inhibitors; AID 1490; Q9F4F7;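 note: the enzyme is Sfp with the accession as filed and its product quenches rhodamine fluorescence; 0% = enzyme reaction without inhibitor and -100% = no enzyme wells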
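With Hepes-Na pH 7.6 buffer containing 10 mM MgCl2, Sfp (15 nM) modified BHQ-2-YbbR (12.5 uM) using rhodamine-CoA (5 uM). Two reads 30 minutes apart at 525/598 nm yielded each well's rate.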
G9a inh: blocks human histone lysine methyltransferase G9a; Potency, µM (highest dose often 102 µM), for the others: at the highest dose activity, negative = inhibition, hits mostly inhibitors; G9a H3K9 monomethylation, AlphaScreen, 2 h; AID 504332; hit rate 8.8% among 350,000; note: % is set by controls: 0 for no effect and ±100 for the full control effect; nearly all actives have a fitted effect of over 75% in size
Target sequence (Q96KQ7 913-1193 limits assumed): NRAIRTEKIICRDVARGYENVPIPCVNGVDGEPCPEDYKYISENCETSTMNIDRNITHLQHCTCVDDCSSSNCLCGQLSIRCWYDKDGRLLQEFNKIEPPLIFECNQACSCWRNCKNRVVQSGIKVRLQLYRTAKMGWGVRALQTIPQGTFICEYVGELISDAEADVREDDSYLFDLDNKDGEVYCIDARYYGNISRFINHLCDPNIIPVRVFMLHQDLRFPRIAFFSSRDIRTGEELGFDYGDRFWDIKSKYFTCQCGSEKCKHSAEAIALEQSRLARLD
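AlphaScreen read-out: biotin-H3K9 peptide (500 nM) methylation by 20 nM enzyme with 20 uM SAM, 2 h at room temperature after 15 min compound preincubation; anti-monomethyl H3K9 antibody plus donor/acceptor beads, 10 min dark.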
JMJD2A Tudor: inhibitors of human JMJD2A Tudor domain. O75164. AlphaScreen JMJD2A-Tudor / H3K4me3 peptide binding. Potency, µM (highest dose often 114 µM), for the others: at the highest dose activity change, negative = inhibition, actives largely listed as inhibitors. hit rate 4.4% among 390,000. AID 504339; note: % is set by controls: 0 for no effect and ±100 for the full control effect; nearly all actives have a fitted effect of over 50% in size
BAZ2B inh: inhibitors of human BAZ2B bromodomain; Potency, µM (top dose mostly 114 µM), inactives show at the highest dose activity change, negative = inhibition, most hits filed as inhibitors; AlphaScreen BAZ2B-H3K14Ac peptide displacement; AID 504333; hit rate 4.4% among 360,000; note: % is set by controls: 0 for no effect and ±100 for the full control effect; nearly all actives have a fitted effect of over 60% in size
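Compounds, titrated to a top concentration of 110 uM, were incubated 30 min at room temperature with preformed BAZ2B/acetyl-K14 H3 peptide complex (50 nM each). Proximity signal was measured by AlphaScreen after 20 min with beads.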
An asterisk follows results filed as active; ? = inconclusive; / = not tested or not shown; [ ] = remark or other dose. Calls come from the whole dose curve; as a rule, active = well fitted curve in the direction sought with a large enough effect; inconclusive = small, poorly fitted or top-dose-only effect, or another doubt; inactive = no such curve, though single readings can be large; an effect the other way counts as inactive or inconclusive. Potency is the fitted concentration of half-maximal effect.

SMILES	HP1b binding inh	Sfp PPTase inh	G9a inh	JMJD2A Tudor	BAZ2B inh
Cc1ccc(Sc2ccc(CO)cc2[N+](=O)[O-])cc1	-22.2%	-10.2%	-47.3%	?	?
Cc1ccccc1Cn1c(CN2CCC(C(=O)NCCc3ccccc3)CC2)cc2ccccc21	13.8%	/	8.9%[59 µM]	-20.0%	-24.8%
COC(=O)c1ccccc1NC(=O)Cn1c(=O)n(Cc2ccccc2)c(=O)c2c(C)c(C)sc21	27.2%	79.4µM*	10.5%[59 µM]	-1.7%	-15.8%
CCCNS(=O)(=O)c1ccc(OCC(=O)Nc2ccc3c(c2)OCO3)cc1	16.1%	-6.7%	/	-2.1%	-12.4%
CCn1cnnc1SCC(=O)c1c(N)n(C2CC2)c(=O)[nH]c1=O	29.6%	/	?	-8.7%	-0.3%
Clc1ccc(-n2ncc3c(NCCCn4ccnc4)ncnc32)cc1	17.2%	15.3%	25.1µM*	-24.3%	-33.4%
c1ccc(Cn2ncc3c(NCc4ccco4)ncnc32)cc1	21.1%	-11.4%	44.7µM*	?	79.4µM*
CC(=O)c1c(N2CCN(Cc3ccccc3)CC2)[nH]c(-c2ccccc2)nc1=S	13.7%	11.1%	70.8µM*	?	?
CCCS(=O)(=O)Nc1ccc(N2CCCCC2)c(S(=O)(=O)Nc2ccccc2OC)c1	-23.7%	/	11.2µM*	-25.5%	-31.4%
Cc1ccc(C2C(C#N)=C(N)SC(N)=C2C#N)c(C)c1	49.2%	79.4µM*	?	89.1µM*	2.6%
Cc1ccc(-n2nc(C(=O)Nc3ccc(C)c(F)c3)c3c4ccccc4n(C)c3c2=O)cc1	12.0%	/	-34.2%[59 µM]	-7.3%	/
Cc1noc2ncnc(N3CCCC(C(=O)NC(C)C)C3)c12 (stereo unspecified)	4.4%	/	-4.6%[59 µM]	-7.1%	3.4%[57.1 µM]
COc1ccc(N2CCN(C(=O)c3ccc(S(=O)(=O)N4CCCC4)cc3)CC2)cc1	-17.7%	12.9%	79.4µM*	-31.0%	-25.9%
CN1CCN(S(=O)(=O)c2ccc(N(C)Cc3ccc(OC(F)F)cc3)c([N+](=O)[O-])c2)CC1	?	/	8.9%[0.501 µM]	?	50.1µM*
CCCC(=O)Nc1nc2ccc(OCC)cc2s1	23.4%	7.1%	-33.3%	-13.8%	2.4%
Nc1nc(Nc2cccc(Cl)c2)nc(NCc2ccco2)c1[N+](=O)[O-]	-19.9%	-12.0%	?	?	?
COc1cc(OC)cc(-c2nc3n(n2)C(c2ccccc2F)C(C(=O)Nc2cccnc2)=C(C)N3)c1 (stereo unspecified)	14.3%	/	21.8%[59 µM]	-29.4%	-11.3%
Cc1[nH]nc2c1C(c1ccc(OC(=O)c3ccco3)cc1)C(C#N)=C(N)O2 (stereo unspecified)	32.4%	10.6%	24.3%[59 µM]	-16.0%	-11.0%
O=C1CC(c2nc(-c3ccccc3)no2)CN1c1ccc2c(c1)OCCO2 (stereo unspecified)	26.8%	/	0.6%[59 µM]	-13.3%	-13.4%
Cc1cccc2sc(NNC(=O)c3cc(=O)c4ccccc4o3)nc12	-11.8%	44.7µM*	/	?	44.7µM*
Cc1c(OCc2nn[nH]n2)ccc2c3c(c(=O)oc12)CCCC3	14.0%	9.6%	70.8µM*	-25.2%	-1.1%
O=C(O)c1cccc(N=NN2CCOCC2)c1	37.7%	6.7%	15.8µM*	-7.2%	-23.1%
O=C(NCc1ccc2c(c1)OCO2)c1ccc(N2CCCCCC2)c([N+](=O)[O-])c1	?	14.4%	35.5µM*	?	?
CCn1c(SCC(=O)N2CCCC2)nc2ccccc21	31.8%	13.7%	4.2%	5.1%	/
CC(Sc1nnc(-c2cccs2)n1-c1ccccc1)C(=O)NCc1ccco1 (stereo unspecified)	23.1%	2.3%	-20.8%[59 µM]	-26.6%	-2.7%
SMILES	HP1b binding inh	Sfp PPTase inh	G9a inh	JMJD2A Tudor	BAZ2B inh
N#Cc1c(NC(=O)C2CC(c3ccccc3Cl)=NO2)sc2c1CCC2 (stereo unspecified)	-26.2%	12.3%	?	-23.3%	0.6%
Cc1ccc(C)c(CN2C(=O)c3ccccc3S(=O)(=O)c3ccc(C(=O)Nc4cc(F)ccc4F)cc32)c1	21.7%	/	-25.3%[59 µM]	-21.2%	-10.8%
CS(=O)(=O)Nc1ccccc1C(=O)OCC(=O)NCc1cccs1	33.9%	/	/	2.1%	/
Cc1cccc(C)c1OCc1n[nH]c(=S)o1	41.7%	10.4%	2.24µM*	-27.8%	-2.9%
O=C1c2ccccc2-c2onc3ccc(N4CCCC4)c1c23	20µM*	39.8µM*	10µM*	?	14.1µM*
COC(=O)Sc1nc(N2CCOCC2)c2c(c1C#N)CC(C)(C)OC2	62.9%	?	7.94µM*	?	10.2%
CC(=O)NCCCC(=O)NNC1CC(=O)N(c2cccc(Cl)c2)C1=O (stereo unspecified)	-23.9%	?	5.62µM*	-16.4%	-5.1%
CN(C)CCN(C(=O)c1ccco1)c1nc2c(F)cc(F)cc2s1	20.4%	/	0.2%[59 µM]	-16.2%	-8.7%
COCCNCCOc1ccc(C)cc1[N+](=O)[O-]	?	-3.7%	-40.6%	25.1µM*	?
COc1cc([N+](=O)[O-])ccc1N1C(=O)C2C3C=CC(C4CC34)C2C1=O (stereo unspecified)	19.6%	6.3%	39.8µM*	-12.2%[57.1 µM]	-27.4%
CC(C)(C)C1CCC2(CC1)SCC(=O)N2c1ccccc1 (stereo unspecified)	25.4%	9.6%	21.0%	-5.8%	-27.8%[57.1 µM]
CCOc1ccccc1Nc1ccc(C(=O)O)cc1NC(C)=O	27.9%	56.2µM*	-33.5%[59 µM]	-9.1%	-17.7%
CCOC(=O)c1cnn2c(N)c(C#N)cnc12	15.1%	-26.2%	44.7µM*	?	?
O=C(NC1CC2CCCC(C1)N2C(=S)Nc1ccccc1Cl)C1CC1 (stereo unspecified)	34.5%	19.6%	-2.2%	7.0%	-16.8%
O=C(N/N=C/c1cc(Br)c(O)c(Br)c1O)c1cccnc1	25.5%	-16.2%	?	50.1µM*	35.5µM*
COc1ccc(/C=N\NC(=O)c2cc(O)c(O)c(O)c2)cc1CN1CCN(c2ccc(F)cc2)CC1	?	14.1µM*	7.08µM*	56.2µM*	35.5µM*
CC1=NN(C(N)=S)C(C)(C)C1	43.3%	?	/	-10.4%	-6.0%
CC1=C(C(=O)Nc2ccccc2)C(c2ccncc2)C(C#N)=C(SCC(=O)Nc2ccccc2)N1 (stereo unspecified)	40.8%	0.1%	28.2µM*	-24.3%	-4.2%
COC(=O)C1(Cc2ccccc2)NC(c2ccccc2C)C2C(=O)N(c3ccc4c(c3)OCO4)C(=O)C21 (stereo unspecified)	9.2%	1.8%	0.794µM*	-29.4%	3.8%
CCOC(=O)C(CC)Sc1ccc2nnc(-c3cccnc3)n2n1 (stereo unspecified)	48.2%	-4.5%	?	-20.6%	-9.7%
Nc1ccc(N2CCCCC2)c(Cl)c1	-32.5%	16.8%	44.7µM*	-34.0%	-26.1%
Cc1cccc(Cn2c(=O)n(-c3ccc(Cl)c(Cl)c3)c(=O)c3c(C)c(C)sc32)c1	35.3%	/	1.8%[59 µM]	-2.7%	-0.5%
Cc1ccc(-c2csc3nc(C)n(N)c(=O)c23)cc1	32.0%	7.6%	4.2%	11.1%	-3.6%
Clc1cccc(-c2sc(Nc3ccccc3)n[n+]2-c2ccccc2)c1Cl	7.7%	50.1µM*	/	?	?
CCN(CC)c1ccc(NC(=O)c2ccco2)cc1	-0.8%	-7.5%	35.5µM*	?	-33.8%
